Measured values from PubChem BioAssay AID1117319 (Southern Research Institute, 2015).
The whole screen tested about 260,000 compounds, of which about 1,500 (0.58%) were called active. Roughly 5% stayed inconclusive and do not appear here.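 How the source made its calls: active means inhibition above a set limit at one or more doses, reproduced on every date tested; inconclusive means results disagree between test dates, or hit never tested in dose response; inactive means the rest.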 Only a sample is shown. Measured potencies and affinities stand elsewhere.

These molecules were tested against Virion infectivity factor (Human immunodeficiency virus type 1 group M subtype B (isolate BH10)) + Virion infectivity factor (Human immunodeficiency virus type 1 group M subtype B (isolate BRU/LAI)) + Virion infectivity factor (Human immunodeficiency virus type 1 group M subtype B (isolate PCV12)) + Virion infectivity factor (Human immunodeficiency virus type 1 group M subtype B (isolate HXB2)) + DNA dC->dU-editing enzyme APOBEC-3G (Homo sapiens) (UniProt P69720+P69721+P69722+P69723+Q9HC16) (assay: HIV-1 Vif–A3G interaction blockers – biochemical, TR-FRET, GST-Vif 1-94, biotin-A3G peptide, dose response retest, primary screen (AID 1117319;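 further: Vif residues 1-94 fused to GST binding biotinylated APOBEC3G peptide 110-148; 0% = full assay without inhibitor and 100% = GST in place of GST-Vif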)). Settings: TR-FRET GST-Vif / biotin-A3G peptide binding; active compounds read high.

inhibition, inactive:
O=C(CCCCn1ccc(=O)[nH]c1=O)Nc1ccc(O)c(C(=O)O)c1 -11.5%
Cc1ccsc1-c1nc(CN(C)C(C2CC2)C2CC2)c(C)o1 4.23%
COc1cc2c(cc1OC)CN(Cc1nc3ccsc3c(=O)[nH]1)CC2 7.56%
COc1ccc(N2CCN(Cc3nc4c(c(=O)[nH]c(=O)n4C)n3CC(C)=O)CC2)cc1 8.98%
Cc1ccc(SCC(=O)Nc2ccc(N3CCOCC3)cc2)cc1C -8.83%
COc1ccc(NC(=O)NNS(=O)(=O)c2ccc(OC)c(OC)c2)c(OC)c1 5.71%
O=C(Nc1ccc(S(=O)(=O)N2CCCCC2)cc1)c1ccccc1Cl 0.17%
Cc1ccc(CSCC(=O)NCc2ccc3c(c2)OCO3)cc1 14.3%
COc1cc2c(cc1OC)CN(C(=O)c1cccc(S(=O)(=O)N3CCc4ccccc43)c1)CC2 8.84%
O=C(CNC(=O)c1cccc(-n2cccc2)c1)Nc1ccccc1Br 4.99%
CCN(CC(=O)Nc1ccc(NC(C)=O)cc1)C(=O)c1cccc(-n2cccc2)c1 16.2%
CN(CC(=O)Nc1ccccc1C(F)(F)F)C(=O)c1cccc(-n2cccc2)c1 6.51%
Cc1cccc(NC(=O)CNC(=O)c2ccc3nc[nH]c3c2)c1C 9.97%
CCN(CC(=O)Nc1c(F)cccc1F)C(=O)c1cccc(-n2cnnn2)c1 -3.65%
Cc1cccc(C)c1NC(=O)CN(C)C(=O)c1cccc(-n2cccc2)c1 9.97%
CN(CC(=O)Nc1ccccc1Cl)C(=O)c1cccc(-n2cccc2)c1 -0.39%
Cc1ccc(NC(=O)CN(C)C(=O)c2cccc(Br)c2)cc1 -1.1%
O=C(CCNS(=O)(=O)c1ccc(F)cc1)N1CCN(c2ncccn2)CC1 -6.24%
Cc1oc2cc3oc(=O)c(CCC(=O)NCCC(=O)O)c(C)c3cc2c1C 2.04%
O=C(O)c1cccc2c1C(=O)c1cc([N+](=O)[O-])cc([N+](=O)[O-])c1-2 6.48%
COc1ccc(C2c3ccsc3CCN2C(=O)NC(C)(C)C)cc1 (centres undefined) -4.12%
COCCN(C(=O)COC(=O)CCOc1ccccc1)c1c(N)n(Cc2ccccc2)c(=O)[nH]c1=O 0.29%
COc1ccc(NC(=O)CSc2ncnc3c2cnn3Cc2ccccc2)cc1OC 23.2%
O=C(Nc1cccc2ccccc12)N1CCN(Cc2ccccc2)CC1 20.5%
COC(=O)CSc1nnc(-c2ccccn2)n1N -2.48%
CCOC(=O)N1CCN(CC(=O)Nc2ccc(OC)cc2)CC1 -0.76%
Cc1ccc(C(CC(=O)N2CCCCC2)c2ccccc2)c(O)c1C (centres undefined) -1.48%
COc1cc(Cl)c(C)cc1NC(=O)CN1C(=O)C2CCCCC2C1=O (centres undefined) -15.8%
O=C(NCC1CCCO1)c1ccc(CS(=O)(=O)c2ccc(Cl)cc2)o1 (centres undefined) 0.48%
Cc1ccc(CC(=O)NNC(=O)c2cccs2)cc1C -2.08%
O=c1cc(CO)oc(C(Nc2ccccn2)c2ccc(C(F)(F)F)cc2)c1O (centres undefined) 10.8%
COc1ccc(C(Nc2ccccn2)c2oc(CO)cc(=O)c2O)cc1 (centres undefined) 20.9%
CN(c1ccccc1)S(=O)(=O)c1ccc(C(=O)NCC2CCCO2)cc1 (centres undefined) 6.12%
Cc1ccc2c(c1)n([O-])c1c([n+]2=O)CCCC1 1.62%
O=[n+]1c2c(n([O-])c3ccccc31)CCCC2 9.07%
O=[n+]1c2c(n([O-])c3cc(Br)ccc31)CCCC2 30%
O=[n+]1c2c(n([O-])c3cc(F)ccc31)CCCC2 11.7%
O=[n+]1c2c(n([O-])c3c1CCCC3)CCCC2 3.36%
O=[n+]1c2c(n([O-])c3cc(F)c(N4CCCC4)cc31)CCC2 25.7%
CCOc1ccc2c(c1)n([O-])c1c([n+]2=O)CCCC1 23.4%
O=[n+]1cc(-c2ccc(Br)cc2)n([O-])c2c1CCC2 3.02%
Cc1ccc2oc3nc(C)c(C(=O)O)cc3c(=O)c2c1 3.05%
CCN(CC)CCn1c(=S)[nH]c2cc(C(=O)NCCc3ccc(OC)c(OC)c3)ccc2c1=O -5.2%
S=c1[nH]nc2nnc3ccccc3n12 -8.57%
COCCN1C(=O)c2[nH]nc(-c3ccccc3O)c2C1c1ccc(OC)cc1 (centres undefined) 4.2%
CCOC(=O)C1=C(C)N(C)C(=S)NC1c1cc(OC)ccc1OC (centres undefined) 29.4%
Cc1ccc(NC(=O)N2CCC(C(=O)Nc3ccc(C)cc3C)CC2)cc1 -2.75%
COC(=O)C1CCN(S(=O)(=O)c2c[nH]c(=O)[nH]c2=O)CC1 -3.67%
CC(C)CN(CC(C)C)S(=O)(=O)N1CCC(C(=O)N2CCc3ccccc3C2)CC1 10.1%
O=C(CSc1ccc2nnc(-c3ccccn3)n2n1)N1CCOCC1 5.93%
CCOC(=O)C=Nc1c(N)n(C)c(=O)n(C)c1=O -1.01%
CCCCSc1c(C)c2cc3c(cc2[nH]c1=O)OCO3 -11.4%
COc1cc(C(=O)NC(=S)NCc2ccco2)cc(OC)c1OC 5.31%
COc1cc(C(=O)NCc2ccco2)cc(OC)c1OC -2.63%
N#CC1=C(N)OC2=C(CC/C2=C\c2ccccc2)C1c1ccccc1 (centres undefined) 22.4%
Cc1ccc(/C=C2\CCC3=C2OC(N)=C(C#N)C3c2ccc(C)cc2)cc1 (centres undefined) 20.9%
CCOC(=O)N1CCN(C(=O)CN(Cc2ccccc2)S(=O)(=O)c2ccc(OC)c(Cl)c2)CC1 -0.5%
O=C(OCc1nc2scc(-c3ccccc3)c2c(=O)[nH]1)c1cc([N+](=O)[O-])ccc1Cl 1.37%
CCN(CC)CCNC(=O)Cn1nc(Cc2cccnc2)c2ccccc2c1=O -0.43%
